# Measurements as given in PubChem BioAssay.
# Results filed as inconclusive are left out. The source made the active and inactive calls. The limit is not given here; nearly all actives have AC50 up to about 26 µM.
# Assay: viability loss in pontine glioma line – cell-based, SU-DIPG-XVII, MIPE5.0, CellTiter-Glo, qHTS, dose response (AID 1347060);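 as to AC50: cells exposed to compound for 48 hours before viability readout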
# Conditions: CellTiter-Glo ATP luminescence
SMILES,AC50,outcome
CNS(=O)(=O)Nc1nccc(Cc2c(C)c3ccc(Oc4ncccn4)cc3oc2=O)c1F,1480 nM (active),–
CCCCCCCOc1ccc(CCC(N)(CO)CO)cc1C(F)(F)F,8330 nM (active),–
CC1Oc2cc(cnc2N)-c2c(nn(C)c2C#N)CN(C)C(=O)c2ccc(F)cc21 (centres undefined),14800 nM (active),–
COc1cc(C(=O)O)ccc1NC(=O)[C@@H]1N[C@@H](CC(C)(C)C)[C@](C#N)(c2ccc(Cl)cc2F)[C@H]1c1cccc(Cl)c1F,6610 nM (active),–
CC(C)c1c2cc(-c3ccnc(NC4CCC(NC5CCOCC5)CC4)n3)ccc2nn1C (centres undefined),417 nM (active),–
CCc1cc2c(c(OCC(F)(F)F)c(C(=O)NC3CCN(C(=O)CO)CC3)n2C)c(=O)n1CC(=O)c1ccccc1,–,inactive
CCN(C(=O)c1ccccc1OC)c1cc2c(cc1N1CCNC[C@H]1C)n(C)c(=O)n2C,–,inactive
COc1cc(OC)cc(N2CCN(C(=O)Nc3nc4cc(F)ccc4nc3OC)CC2)c1,833 nM (active),–
CCOC(=N)c1nc2ccc3ncnc(Nc4cc(F)c(F)cc4Cl)c3c2s1,16600 nM (active),–
CC[C@@H](C)Nc1cc(C(=O)NC2CC3CCC(C2)N3c2ccc(C(=O)C3CC3)cn2)c(C)cc1C(N)=O (some centres undefined),148 nM (active),–
Cc1cc(C(=O)Nc2cc(Nc3ccc4c(/C=C/c5ccccn5)n[nH]c4c3)ccc2F)n(C)n1,8330 nM (active),–
COc1ccc(-c2cc(C(O)C3CCCCN3)c3ccccc3n2)cc1 (centres undefined),20900 nM (active),–
CC(C)NC(=O)C1CCC(n2c(NC(=O)c3ccc(F)cc3)nc3ccc(CN4CCC(C(C)(C)O)CC4)cc32)CC1 (centres undefined),9100 nM (active),–
CCn1c(=O)c(-c2ccc(-c3cncs3)cc2Cl)cc2cnc(Nc3ccc(N4CCN(C)CC4)cc3)nc21,3320 nM (active),–
CNC(=O)c1ccccc1Nc1nc(Nc2ccc3c(c2OC)CCC[C@@H](N2CCN(CCO)CC2)C3)ncc1Cl,2350 nM (active),–
Cn1nccc1Nc1nccc(-c2ccn([C@H](CO)c3ccc(Cl)c(F)c3)c(=O)c2)n1,18600 nM (active),–
Fc1cccc(-n2cnc3c(NCc4nc5c(F)c(F)ccc5[nH]4)nc(N4CCOCC4)nc32)c1,166 nM (active),–
O=C(c1ccc(Nc2nc(C3CC3)cn3c(-c4cn[nH]c4)cnc23)c(F)c1)N1CCOCC1,5250 nM (active),–
O=C(/C=C\n1cnc(-c2cc(C(F)(F)F)cc(C(F)(F)F)c2)n1)NNc1ccccn1,2950 nM (active),–
O=C(NCc1ccc(S(=O)(=O)c2cccc(C(F)(F)F)c2)cc1)c1cnc2[nH]ncc2c1,26.3 nM (active),–

SMILES,AC50,outcome
O=C(Nc1ccc2[nH]nc(-c3ccncc3)c2c1)[C@@H]1CCN(CC(=O)N2CCN(c3ccc(-c4ncccn4)cc3)CC2)C1,1050 nM (active),–
CNC(=O)c1ccc(Nc2ncc(C(F)(F)F)c(NCc3nccnc3N(C)S(C)(=O)=O)n2)cc1,4680 nM (active),–
CCN(CC)CCNc1ccc(C)c2sc3ccccc3c(=O)c12,13200 nM (active),–
Nc1cc(C(F)(F)F)c(-c2nc(N3CCOCC3)nc(N3CCOCC3)n2)cn1,2350 nM (active),–
CC[C@@H](C)Nc1cc(C(=O)NC2CC3CC[C@@H](C2)N3c2ccc(C(=O)C3CC3)cn2)c(C)cc1C(N)=O (some centres undefined),118 nM (active),–
Cn1cc(-c2ccc(S(=O)(=O)n3ccc(/C=C/C(=O)Nc4ccccc4N)c3)cc2)cn1,1480 nM (active),–
O=c1sn(-c2cccc3ccccc23)c(=O)n1Cc1ccccc1,23500 nM (active),–
C[C@@H]1COCCN1c1cc(=O)n2c(n1)N(Cc1cncc(Cl)c1)[C@H](C(F)(F)F)CC2,–,inactive
Cn1cncc1C(N)(c1ccc(Cl)cc1)c1ccc2c(c1)c(-c1cccc(Cl)c1)cc(=O)n2C (centres undefined),18600 nM (active),–
CN1C(=O)[C@@H](NC(=O)c2cc(Cc3ccccc3)on2)COc2ccccc21,–,inactive
COC(=O)N1CC2(CC2)C[C@H](C(=O)NO)[C@H]1C(=O)N1CCN(c2ccccc2)CC1,–,inactive
CC#CC(=O)N1CCC[C@H]1c1nc(-c2ccc(C(=O)Nc3ccccn3)cc2)c2c(N)nccn12,–,inactive
CCCCN(CCCC)C(=O)CN1C[C@H](c2ccc3c(c2)OCO3)[C@@H](C(=O)O)[C@@H]1c1ccc(OC)cc1,–,inactive
O=C(NOCCO)c1ccc2cncn2c1Nc1ccc(I)cc1F,148 nM (active),–
CCc1nc(C(N)=O)c(Nc2ccc(N3CCC(N4CCN(C)CC4)CC3)c(OC)c2)nc1NC1CCOCC1,2350 nM (active),–
NS(=O)(=O)Oc1ccc2c3c(c(=O)oc2c1)CCCCC3,–,inactive
Nc1ccc(/C=C/C(=O)NCc2cc3cc(-c4ccc(C(=O)N5CCC(F)(F)CC5)cc4)cc(-c4ccc(F)cc4)c3o2)cn1,105 nM (active),–
CN(C)C/C=C/C(=O)Nc1cccc(C(=O)Nc2cccc(Nc3ncc(Cl)c(-c4c[nH]c5ccccc45)n3)c2)c1,417 nM (active),–
Nc1nc(N)c2nc(-c3cccc(Cl)c3)c(N)nc2n1,1320 nM (active),–
